This note sets out measurements from PubChem BioAssay AID588689 (Southern Research Specialized Biocontainment Screening …, 2011).

The campaign covered roughly 340,000 compounds. About 1,000 (0.29%) were called active. Rule as the data show it: inconclusive = inhibition above about 29% without an active follow-up result; inactive = below that. Only a sample is shown. Results with a measured potency or affinity are listed apart.

This assay has as its target Genome polyprotein (Dengue virus type 2 (strain 16681-PDK53)) (UniProt P29991). Put plainly: flavivirus cap methylation enzyme inhibition – biochemical, confirmation dose response, primary screen (AID 588689). As to conditions: Dengue-2 NS5 methyltransferase capping enzyme assay, at 25 µM, stronger effect = higher value.
Setting [1] is: measured here: pilot screen replicate inhibition.

Chain of Genome polyprotein (Dengue virus type 2 (strain 16681-PDK53)) (P29991 whole entry, looked up): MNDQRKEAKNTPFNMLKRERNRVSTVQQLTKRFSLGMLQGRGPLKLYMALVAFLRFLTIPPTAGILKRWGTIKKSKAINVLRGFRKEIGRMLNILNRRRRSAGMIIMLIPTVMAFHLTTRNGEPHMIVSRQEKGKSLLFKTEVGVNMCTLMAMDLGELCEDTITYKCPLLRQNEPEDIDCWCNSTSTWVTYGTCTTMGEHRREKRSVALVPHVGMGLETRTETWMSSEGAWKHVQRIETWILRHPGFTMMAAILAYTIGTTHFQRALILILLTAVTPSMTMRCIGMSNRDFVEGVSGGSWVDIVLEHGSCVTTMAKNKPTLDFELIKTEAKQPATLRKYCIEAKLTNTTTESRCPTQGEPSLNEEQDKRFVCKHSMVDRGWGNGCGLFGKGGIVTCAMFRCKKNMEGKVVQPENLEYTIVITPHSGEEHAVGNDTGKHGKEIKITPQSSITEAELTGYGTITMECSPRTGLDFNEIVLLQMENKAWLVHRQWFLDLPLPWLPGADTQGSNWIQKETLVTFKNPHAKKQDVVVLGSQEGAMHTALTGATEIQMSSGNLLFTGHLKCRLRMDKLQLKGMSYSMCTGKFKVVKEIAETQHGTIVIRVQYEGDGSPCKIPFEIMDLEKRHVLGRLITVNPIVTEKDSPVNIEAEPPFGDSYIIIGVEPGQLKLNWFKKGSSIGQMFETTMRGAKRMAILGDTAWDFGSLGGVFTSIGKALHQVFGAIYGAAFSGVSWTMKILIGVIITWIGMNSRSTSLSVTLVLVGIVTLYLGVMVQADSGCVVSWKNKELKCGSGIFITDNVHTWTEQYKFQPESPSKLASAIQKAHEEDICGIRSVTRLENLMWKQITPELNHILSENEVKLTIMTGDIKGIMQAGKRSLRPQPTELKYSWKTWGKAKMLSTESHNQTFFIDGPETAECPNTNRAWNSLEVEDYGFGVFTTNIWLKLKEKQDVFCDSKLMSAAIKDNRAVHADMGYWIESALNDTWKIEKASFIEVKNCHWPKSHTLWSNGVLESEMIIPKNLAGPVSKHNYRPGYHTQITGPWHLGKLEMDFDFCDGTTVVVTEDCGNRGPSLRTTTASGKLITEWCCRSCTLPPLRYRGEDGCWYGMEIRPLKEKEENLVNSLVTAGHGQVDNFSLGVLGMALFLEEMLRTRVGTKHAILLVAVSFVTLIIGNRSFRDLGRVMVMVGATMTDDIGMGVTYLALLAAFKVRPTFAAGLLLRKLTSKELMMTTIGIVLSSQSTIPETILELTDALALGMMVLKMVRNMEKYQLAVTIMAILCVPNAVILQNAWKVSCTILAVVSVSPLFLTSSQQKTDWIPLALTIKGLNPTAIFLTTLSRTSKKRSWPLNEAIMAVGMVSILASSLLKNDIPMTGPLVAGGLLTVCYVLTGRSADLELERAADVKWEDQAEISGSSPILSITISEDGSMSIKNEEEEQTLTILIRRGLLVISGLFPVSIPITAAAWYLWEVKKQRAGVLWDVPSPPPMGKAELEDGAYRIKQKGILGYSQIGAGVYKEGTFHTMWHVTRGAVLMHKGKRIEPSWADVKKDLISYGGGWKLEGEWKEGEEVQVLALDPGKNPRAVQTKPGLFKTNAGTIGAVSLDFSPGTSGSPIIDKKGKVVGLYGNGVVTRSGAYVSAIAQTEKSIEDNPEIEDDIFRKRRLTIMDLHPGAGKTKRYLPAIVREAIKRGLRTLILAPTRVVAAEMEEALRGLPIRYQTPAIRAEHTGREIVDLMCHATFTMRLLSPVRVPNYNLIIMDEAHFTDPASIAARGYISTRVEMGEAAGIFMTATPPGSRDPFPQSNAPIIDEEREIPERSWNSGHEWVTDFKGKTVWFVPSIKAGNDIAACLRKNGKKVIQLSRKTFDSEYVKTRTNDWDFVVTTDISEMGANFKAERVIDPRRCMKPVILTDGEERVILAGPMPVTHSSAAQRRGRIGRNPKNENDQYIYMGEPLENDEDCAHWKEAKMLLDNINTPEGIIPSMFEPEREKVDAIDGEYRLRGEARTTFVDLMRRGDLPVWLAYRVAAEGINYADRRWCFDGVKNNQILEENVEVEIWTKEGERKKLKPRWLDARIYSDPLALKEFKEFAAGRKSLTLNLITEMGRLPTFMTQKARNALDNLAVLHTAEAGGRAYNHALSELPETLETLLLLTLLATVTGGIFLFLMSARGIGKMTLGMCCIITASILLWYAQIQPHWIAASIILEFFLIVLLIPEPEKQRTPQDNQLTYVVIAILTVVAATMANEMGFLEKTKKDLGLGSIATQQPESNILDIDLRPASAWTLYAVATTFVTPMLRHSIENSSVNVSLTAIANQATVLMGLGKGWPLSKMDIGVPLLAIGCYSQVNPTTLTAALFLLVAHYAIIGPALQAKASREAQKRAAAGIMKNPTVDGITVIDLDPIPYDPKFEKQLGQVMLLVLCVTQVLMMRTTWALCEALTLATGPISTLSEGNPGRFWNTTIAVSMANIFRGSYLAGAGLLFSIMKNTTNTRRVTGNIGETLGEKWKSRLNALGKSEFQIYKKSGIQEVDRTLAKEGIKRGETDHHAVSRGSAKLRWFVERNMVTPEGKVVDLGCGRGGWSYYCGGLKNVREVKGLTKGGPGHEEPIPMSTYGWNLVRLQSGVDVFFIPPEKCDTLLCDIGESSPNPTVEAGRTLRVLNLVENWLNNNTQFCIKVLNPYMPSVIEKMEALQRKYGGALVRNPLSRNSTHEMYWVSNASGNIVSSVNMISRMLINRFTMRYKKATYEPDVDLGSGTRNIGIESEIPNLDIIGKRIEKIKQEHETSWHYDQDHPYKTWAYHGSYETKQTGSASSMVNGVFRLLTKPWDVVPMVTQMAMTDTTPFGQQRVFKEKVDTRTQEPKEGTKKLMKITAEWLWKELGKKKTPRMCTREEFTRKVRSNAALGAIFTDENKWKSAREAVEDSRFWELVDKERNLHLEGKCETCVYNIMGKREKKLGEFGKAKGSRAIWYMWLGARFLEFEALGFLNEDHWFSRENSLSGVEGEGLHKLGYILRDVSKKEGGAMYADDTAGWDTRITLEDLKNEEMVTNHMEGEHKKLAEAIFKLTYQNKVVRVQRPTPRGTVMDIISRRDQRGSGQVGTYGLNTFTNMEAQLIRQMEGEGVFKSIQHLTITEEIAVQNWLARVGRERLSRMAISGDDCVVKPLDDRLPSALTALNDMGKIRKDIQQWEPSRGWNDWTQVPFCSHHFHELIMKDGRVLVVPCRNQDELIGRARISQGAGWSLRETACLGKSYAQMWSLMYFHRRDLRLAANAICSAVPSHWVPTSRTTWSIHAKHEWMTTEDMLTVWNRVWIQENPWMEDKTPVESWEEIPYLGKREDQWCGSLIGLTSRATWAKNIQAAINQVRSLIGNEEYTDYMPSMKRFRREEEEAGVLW

As usually defined, the inhibition is the relative decrease from the control value, in per cent. In the case of `O=C(Nc1ccc2c(c1)OCO2)c1n[nH]c(=O)c2ccccc12`, the inhibition is 11.1% (inactive).

Consider `CSCCC(NC(=O)C1CC1)c1nc2ccccc2[nH]1` (stereo not given), for which the inhibition is -5.48% (inactive).

Regarding `C[C@H](NC(=O)c1nc[nH]c1C(=O)N1CCN(C(=O)OC(C)(C)C)CC1)C(=O)OCc1ccccc1`, the inhibition was -2.48% (inactive).

Turning to `O=C(Nc1ccc(C(F)(F)F)cc1)c1csc(-c2ccncc2)n1`, the inhibition was -2.96% (inactive).

`CSc1nsc(SC)c1NC(=O)N1CCCC1`: the inhibition is -1.61% (inactive).

Take `Cc1ccc(N2NC(=O)/C(=C/c3ccc(-c4ccc(Cl)c(C(=O)O)c4)o3)C2=O)cc1`: the inhibition was 15.4% (inactive).

In the case of `C#CCN1C(=O)S/C(=C\c2ccc(-c3ccc(Cl)c(C(=O)O)c3)o2)C1=O`, the inhibition was 2.31% (inactive).

Regarding `O=C(O)c1cc(-c2ccc(/C=C3\NC(=O)N(c4ccccc4)C3=O)o2)ccc1Cl`, the inhibition is 3.09% (inactive).

Turning to `O=C(O)c1cc(-c2ccc(/C=C3\NC(=O)N(c4ccc(Cl)cc4)C3=O)o2)ccc1Cl`, the inhibition is 13.8% (inactive).

Turning to `Cc1cn([C@H]2C[C@H](O)[C@@H](CNC(=O)CNC(=O)CN)O2)c(=O)[nH]c1=O`, the inhibition was 2.27% (inactive).

For the molecule `CCOc1ccc2nc(N/C(N)=N/S(=O)(=O)c3ccc(C)cc3)nc(C)c2c1`, the inhibition is -2.74% (inactive).

For the molecule `Cc1ccc(NC(=O)CC(=O)c2ccccc2)cc1C`, the inhibition was -1.66% (inactive).

With `C[C@H](NC(=O)c1ccccc1Cl)C(=O)OC(C(=O)Nc1cc(C(F)(F)F)ccc1Cl)c1ccccc1` (stereo not given in full), the inhibition was 6.11% (inactive).

With `Oc1ccccc1N=N/C(=N/Nc1ccccc1O)c1ccccc1`, the inhibition was 6.32% (inactive).

For the molecule `O=C(O)c1cc(S(=O)(=O)Nc2ccccc2C(=O)O)ccc1O`, the inhibition was 24.8% (inactive).

Regarding `CC(=O)Nc1ccc(N2CCCCC2)c(C(=O)Nc2cccc(C)c2)c1`, the inhibition is 1.3% (inactive).

Take `Cc1cccc(NC(=O)c2cc(NC(=O)C3CCCCC3C(=O)O)ccc2N2CCOCC2)c1` (stereo not given): the inhibition was 3.25% (inactive).

As for `Cc1cnc(C(=O)OCc2nc3ccsc3c(=O)[nH]2)cn1`, the inhibition was -4.41% (inactive).

For the molecule `Cc1ncc(CN2CCCC(C(=O)Nc3ccc(-c4ccco4)cc3)C2)cn1` (stereo not given), the inhibition was -25.6% (inactive).

For the molecule `O=C1C(=O)c2ccc(-c3ccccc3)cc2-c2ccccc21`, the inhibition is -10.1% (inactive). Besides, the inhibition under setting [1] was 8.18%.

Take `O=C1C(=C(O)c2ccccc2)C(=O)c2ccccc21`: the inhibition is 12.9% (inactive).

`COc1ccccc1-n1cc(-c2ccccc2)c2c(=S)nc[nH]c21`: the inhibition was 7.35% (inactive).

With `COc1ccc(NC(=O)CCCc2ccccc2)cc1OC`, the inhibition was -7.95% (inactive).

Turning to `CC(=O)NC(CC(=O)OCC(=O)c1ccc(NC(=O)CC(C)C)cc1)c1ccccc1` (stereo not given), the inhibition was -7.74% (inactive).

On to `O=C1C(Cl)=C(Nc2ccccc2)C(=O)c2ccccc21`, for which the inhibition was 5.85% (inactive).

Take `CCNC1=C(Cl)C(=O)c2ccccc2C1=O`: the inhibition was 6.43% (inactive).

As to `O=C1C(Cl)=C(NCCCO)C(=O)c2ccccc21`, the inhibition was -6.93% (inactive).

As for `O=C(O)c1cccc(NC2=C(n3nnc4ccccc43)C(=O)c3ccccc3C2=O)c1`, the inhibition was 0.29% (inactive).

On to `Cc1ccc(NC2=C(Cl)C(=O)c3ccccc3C2=O)cc1`, for which the inhibition was -0.64% (inactive).

As to `O=C1C(Cl)=C(Nc2ccc(O)cc2)C(=O)c2ccccc21`, the inhibition is 27.1% (inactive).

For the molecule `O=C(O)c1cccc(NC2=C(N3CCOCC3)C(=O)c3ccccc3C2=O)c1`, the inhibition is 15% (inactive).

Regarding `O=S(=O)(Nc1ccc2cn[nH]c2c1)c1ccc(Cl)cc1`, the inhibition is -2.71% (inactive).

With `CCOC(=O)CSc1nnc(-c2cccs2)n1-c1ccccc1`, the inhibition was -7.23% (inactive).

As for `COc1ccc(C)cc1NC(=O)NNC(=O)c1ccoc1C`, the inhibition was 5.8% (inactive).

For `COc1cccc(NC(=O)CN2CCC(NC(=O)c3ccccc3C)CC2)c1`, the inhibition was -2.2% (inactive).

As for `Cc1cccc(NC2=C(NCCO)C(=O)c3ccccc3C2=O)c1`, the inhibition was 1.45% (inactive).

As to `Cc1ccc(NC2=C(NC(=O)c3ccccc3)C(=O)c3ccccc3C2=O)cc1Cl`, the inhibition is 26.9% (inactive).

Turning to `C=CCOc1ccc(/C=C/C(=O)OCC(=O)NCCCc2ccccc2)cc1`, the inhibition is 0% (inactive).

As to `Cn1c(NC(=O)c2ccc(C(C)(C)C)cc2)cc(=O)n(C)c1=O`, the inhibition is 2.78% (inactive).

With `O=C(c1cccnc1)N1CCN(CCCc2ccccc2)CC1`, the inhibition was -7.9% (inactive).

Turning to `COc1ccc(/C=C2/SC(=S)N(CCC(=O)O)C2=O)cc1`, the inhibition was 4.79% (inactive).

`O=C(O)CCN1C(=O)/C(=C\c2cccc(OCc3ccccc3)c2)SC1=S`: the inhibition is 40.6% (inactive).

In the case of `COc1cccc(/C=C2\SC(=S)N(CCC(=O)Nc3ccc(O)cc3)C2=O)c1`, the inhibition was 3.49% (inactive).

With `Cc1ccc(NC(=O)COc2cccc(/C=C3\SC(=S)N(CCC(=O)O)C3=O)c2)cc1Cl`, the inhibition is 0.88% (inactive).

On to `O=C(COC(=O)c1cc(S(=O)(=O)N2CCOCC2)ccc1F)NCc1ccc2c(c1)OCO2`, for which the inhibition is -7.39% (inactive).

On to `C/C(CCc1ccccc1)=N/NC(=O)C(=O)NC(C)c1ccccc1` (stereo not given), for which the inhibition is -9.31% (inactive).

With `CCc1cc(C(=O)Cc2cnn(-c3ccccc3)c2)c(O)cc1O`, the inhibition was 5.45% (inactive). In addition, the inhibition under setting [1] was -6.54%.

As for `O=C(c1cnn(-c2ccccc2)c1)c1ccccc1O`, the inhibition is 4.45% (inactive).

Consider `O=C(Cc1ccc(Br)cc1)Nc1nc2ccccc2[nH]1`, for which the inhibition was 3.24% (inactive).

For the molecule `COc1cccc(C(=O)N/N=C/c2ccc(OC)c(COc3ccccc3C(N)=O)c2)c1`, the inhibition was 3.25% (inactive).

On to `C=CCn1c(SCC(=O)NC(=O)NCCC)nnc1C1CCCCC1`, for which the inhibition is 3.46% (inactive).

Turning to `O=C1c2ccccc2CCC12OC2c1ccc([N+](=O)[O-])cc1` (stereo not given), the inhibition is -3.43% (inactive).

Turning to `CCOc1ccc(-c2cn(-c3ccc(OC)cc3)c(SC)n2)cc1`, the inhibition was -2.59% (inactive).

In the case of `CCn1c(SCC(N)=O)nnc1-c1ccc(OC)c(OC)c1`, the inhibition is -2.41% (inactive).

Regarding `CCSc1nc2cc(OC)c(OC)cc2c(=O)n1CC`, the inhibition is 2.71% (inactive).

Take `CCOc1ccc(C(=O)CSc2nnc(C3CC3)n2C)cc1`: the inhibition was -4.8% (inactive).

For `COc1ccc(C(c2c(O)nc(SC)n(C)c2=O)c2c(O)nc(SC)n(C)c2=O)cc1O`, the inhibition was -4.46% (inactive).

On to `COc1cccc(C(c2c(O)nc(SC)n(C)c2=O)c2c(O)nc(SC)n(C)c2=O)c1`, for which the inhibition is 16.2% (inactive). The inhibition under setting [1] was -1.21%.

With `COCCn1c(C)nnc1SCC(=O)NNC(=O)c1ccc(Br)cc1`, the inhibition was -3.23% (inactive).

As for `O=C(ONC(=O)C1C2C=CC(C2)C1C(=O)NOC(=O)c1ccccc1)c1ccccc1` (stereo not given), the inhibition is -1.55% (inactive).

For the molecule `O=C(CC1SCCNC1=O)Nc1ccccc1Cl` (stereo not given), the inhibition was 0% (inactive).

As for `COc1ccccc1C(=O)NCC(=O)N/N=C/c1cn[nH]c1-c1ccccc1`, the inhibition is -1.82% (inactive).

On to `Cc1c(OC(C)C(=O)NCC(O)c2ccccc2)ccc2c3c(c(=O)oc12)CCCC3` (stereo not given), for which the inhibition is 2.62% (inactive).

Take `CN1CCc2c(sc(NC(=O)c3ccc([N+](=O)[O-])o3)c2C(N)=O)C1`: the inhibition was 6.69% (inactive).

On to `CC(C)N1CCc2c(sc(NC(=O)c3ccc([N+](=O)[O-])o3)c2C(N)=O)C1`, for which the inhibition was -6.69% (inactive).

As for `COc1ccc(C(CNC(=O)c2ccc(-c3ccccc3Cl)o2)N2CCCC2)cc1` (stereo not given), the inhibition was 1.14% (inactive).

As for `NS(=O)(=O)c1ccc(CCNC(=O)Nc2ccc(Cl)c(Cl)c2)cc1`, the inhibition was -1.37% (inactive).

On to `CCc1c(C(=O)N2CCOCC2)csc1C`, for which the inhibition was -2.41% (inactive).

As for `O=C(c1ccccc1)c1cn[nH]c1-c1ccccc1O`, the inhibition is -2.78% (inactive).

Regarding `Cc1nc(COC(=O)c2ccc(CO)cc2)cs1`, the inhibition is -2.35% (inactive).

As to `COc1ccc(C(=O)OCc2csc(C)n2)c(O)c1`, the inhibition was -2.19% (inactive).

On to `COc1ccc(OC)c(C(=O)CCCCC(=O)c2cc(OC)ccc2OC)c1`, for which the inhibition is 2.88% (inactive).

As for `CCCCCc1cc(OC)cc2c1C(=O)OC(C)(C)O2`, the inhibition is 1.32% (inactive). For the same molecule, the inhibition under setting [1] is -1.23%.

Regarding `COc1ccc(OC)c(C(=O)CCCC(=O)c2cc(OC)ccc2OC)c1`, the inhibition is 5.23% (inactive).

For `CCCCc1c(C(=O)O)cc(OC)cc1C(=O)O`, the inhibition is 5.73% (inactive).

In the case of `Cc1nc2c([nH]1)C1(CCN(Cc3ccccc3)CC1)C(C#N)=C(N)O2`, the inhibition was 12.1% (inactive).

On to `O=C(c1ccncc1)N(Cc1cc2ccccc2[nH]c1=O)C1CCCCC1`, for which the inhibition is -1.6% (inactive).

As for `Cc1ccc(NS(=O)(=O)c2ccccc2)c(NS(=O)(=O)c2ccccc2)c1`, the inhibition was 13.2% (inactive).

As to `COc1ccc(S(=O)(=O)NC2CC3CCC2C3)cc1` (stereo not given), the inhibition was -4.66% (inactive).

Take `Cc1c(CCC(=O)O)c(=O)oc2cc3occ(-c4ccc(Cl)cc4)c3cc12`: the inhibition was 18.3% (inactive).

For the molecule `COc1ccc(-c2coc3c(C)c4oc(=O)c(CCC(=O)O)c(C)c4cc23)cc1`, the inhibition is 11.8% (inactive).

Consider `COc1cccc(-c2coc3c(C)c4oc(=O)c(CC(=O)O)c(C)c4cc23)c1`, for which the inhibition is 1.96% (inactive).

With `Cc1c(CC(=O)O)c(=O)oc2c(C)c3occ(-c4ccc(Br)cc4)c3cc12`, the inhibition was 26.1% (inactive).

`COc1ccccc1COc1ccc2c(C)c(CCC(=O)O)c(=O)oc2c1C`: the inhibition was 7.18% (inactive).

For `COc1cccc(-c2coc3cc4oc(=O)c(CCC(=O)O)c(C)c4cc23)c1`, the inhibition is 9.7% (inactive).

Turning to `Cc1c(CCC(=O)O)c(=O)oc2cc3occ(-c4ccc(Br)cc4)c3cc12`, the inhibition was 17.7% (inactive).

`Cc1c(CC(=O)O)c(=O)oc2c(C)c(OCc3ccc(F)cc3Cl)ccc12`: the inhibition was 1.96% (inactive).

`CCC[C@@H](CN1CCC[C@H]1CN1C(N)=NC[C@@H]1Cc1ccccc1)N1C[C@@H]([C@H](C)CC)N(CCc2ccc(Cl)c(Cl)c2)C1=N`: the inhibition was -10.2% (inactive).

On to `COc1ccc(-n2c(=O)cc(N3CC(C)OC(C)C3)[nH]c2=O)cc1` (stereo not given), for which the inhibition was -3.21% (inactive).

`N#Cc1ccc(OCc2nnc3n2CCCCC3)cc1`: the inhibition was -1.53% (inactive).

In the case of `CCOCCn1c(CN2CCN(C(c3ccccc3)c3ccccc3)CC2)nc2c1c(=O)n(C)c(=O)n2C`, the inhibition was -5.88% (inactive).
